Reference: PubChem BioAssay (NCI)
This is part of a sample that, as a whole, favours compounds with a hit. Of some 83,000 tested, about 20% had one in any assay.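 Compound tested at a single concentration for 48 hours in 96-well plates; a percent growth value below 10 was scored as active.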 Calls of active or inactive are those of the source.

What was measured:
Assay in all cases: NCI-60 one-dose screen, 48 h (100 = growth as untreated, 0 = no growth, -100 = all killed)
Settings in all cases: 10 µM
RPMI-8226 leukemia = system: RPMI-8226 leukemia
OVCAR-8 ovarian = system: OVCAR-8 ovarian
OVCAR-5 ovarian = system: OVCAR-5 ovarian
OVCAR-4 ovarian = system: OVCAR-4 ovarian
SK-OV-3 ovarian = system: SK-OV-3 ovarian
IGROV1 ovarian = system: IGROV1 ovarian
OVCAR-3 ovarian = system: OVCAR-3 ovarian
NCI/ADR-RES ovarian = system: NCI/ADR-RES ovarian
T-47D breast = system: T-47D breast
BT-549 breast = system: BT-549 breast
MDA-MB-435 melanoma = system: MDA-MB-435 melanoma
MCF7 breast = system: MCF7 breast
HCT-116 colon = system: HCT-116 colon
KM12 colon = system: KM12 colon
HS 578T breast = system: HS 578T breast
SW-620 colon = system: SW-620 colon
HCC-2998 colon = system: HCC-2998 colon

Measured: growth

CCN(CCCCCCCCCCN1CC(=O)N(CCCCCCCCCCN(CC)Cc2ccccc2OC)CC1=O)Cc1ccccc1OC
active: RPMI-8226 leukemia -70.2% | OVCAR-8 ovarian -77.1% | OVCAR-5 ovarian 8.29% | SK-OV-3 ovarian -38.5% | IGROV1 ovarian -66.3% | OVCAR-3 ovarian -62.6% | NCI/ADR-RES ovarian -32.9% | T-47D breast -66.5% | BT-549 breast -50.7% | MDA-MB-435 melanoma -72% | MCF7 breast -89.2% | HCT-116 colon -95.2% | KM12 colon -76.2%
inactive: OVCAR-4 ovarian 10.2%

COc1ccc(-c2nn(-c3cccc(NC(=O)c4ccc5c(c4)OCCO5)c3)cc2-c2ccncc2)cc1Cl
inactive: OVCAR-8 ovarian 29.6% | OVCAR-5 ovarian 42.7% | OVCAR-4 ovarian 49% | SK-OV-3 ovarian 25.9% | NCI/ADR-RES ovarian 10.2% | T-47D breast 19.5% | BT-549 breast 34.2% | SW-620 colon 18.3% | HCT-116 colon 15.3% | HCC-2998 colon 46.5%
active: RPMI-8226 leukemia -11.4% | OVCAR-3 ovarian 4.99% | HS 578T breast 1.38% | MDA-MB-435 melanoma -61.8% | MCF7 breast 2.05%

CCN(CC)CCSCCN(CC)CC
inactive: RPMI-8226 leukemia 105% | OVCAR-8 ovarian 101% | OVCAR-5 ovarian 94.3% | OVCAR-4 ovarian 96.4% | SK-OV-3 ovarian 98.9% | OVCAR-3 ovarian 108% | HS 578T breast 106% | NCI/ADR-RES ovarian 108% | T-47D breast 94% | BT-549 breast 105% | MDA-MB-435 melanoma 101% | SW-620 colon 99.2% | MCF7 breast 99.1% | HCT-116 colon 107% | HCC-2998 colon 119% | KM12 colon 107%

COc1ccc(NC(=O)Cc2nc3nc4sc(C)c(C)c4c(=O)n3[nH]2)cc1
inactive: RPMI-8226 leukemia 90.5% | OVCAR-8 ovarian 101% | OVCAR-5 ovarian 108% | OVCAR-4 ovarian 113% | SK-OV-3 ovarian 104% | OVCAR-3 ovarian 115% | HS 578T breast 107% | NCI/ADR-RES ovarian 103% | T-47D breast 96.2% | BT-549 breast 103% | MDA-MB-435 melanoma 105% | SW-620 colon 104% | MCF7 breast 96% | HCT-116 colon 101% | HCC-2998 colon 98.1% | KM12 colon 104%

CC/C(=C(/c1ccc(OCCN(C)C)cc1)c1ccc(OC(=O)CCCCCCCCC(=O)c2c(C)[nH]c(/C=C3\N=C(c4ccc[nH]4)C=C3OC)c2C)cc1)c1ccccc1
active: MCF7 breast -2.49%
inactive: RPMI-8226 leukemia 48.4% | OVCAR-8 ovarian 86.8% | OVCAR-5 ovarian 103% | OVCAR-4 ovarian 61.6% | SK-OV-3 ovarian 80.7% | OVCAR-3 ovarian 89.6% | HS 578T breast 58.3% | NCI/ADR-RES ovarian 91.8% | T-47D breast 48.3% | BT-549 breast 69.2% | MDA-MB-435 melanoma 52.8% | SW-620 colon 53.8% | HCT-116 colon 21.6% | HCC-2998 colon 100%

O=C1/C(=C\c2ccccc2)CN(C(=O)c2ccccc2)C/C1=C\c1ccccc1
inactive: OVCAR-8 ovarian 14.3% | OVCAR-5 ovarian 70.5% | OVCAR-4 ovarian 36.5% | SK-OV-3 ovarian 50.1% | NCI/ADR-RES ovarian 21.9% | T-47D breast 48.7%
active: RPMI-8226 leukemia -27% | OVCAR-3 ovarian -12.2% | HS 578T breast -14.8% | BT-549 breast 2.1% | MDA-MB-435 melanoma -49.6% | SW-620 colon -62.3% | MCF7 breast -36.9% | HCT-116 colon -81.4% | HCC-2998 colon -77.9%

O=C1/C(=C\c2ccc(Br)cc2)CN(C(=O)c2ccccc2F)C/C1=C\c1ccc(Br)cc1
inactive: OVCAR-5 ovarian 69.4% | OVCAR-4 ovarian 18.2% | SK-OV-3 ovarian 27.2% | HS 578T breast 24.1% | NCI/ADR-RES ovarian 12.7% | T-47D breast 53.3%
active: RPMI-8226 leukemia -37.7% | OVCAR-8 ovarian 1.47% | OVCAR-3 ovarian -52.6% | BT-549 breast -0.615% | MDA-MB-435 melanoma -44.9% | SW-620 colon -56.4% | MCF7 breast -33.5% | HCT-116 colon -76.1% | HCC-2998 colon -81.3%

COc1cc(C(=C2O[C@@H]([C@H]3COC(C)(C)O3)[C@H]3OC(C)(C)O[C@@H]23)c2cc(OC)c(OC)c(OC)c2)cc(OC)c1OC
inactive: RPMI-8226 leukemia 88.1% | OVCAR-8 ovarian 108% | OVCAR-5 ovarian 90.8% | OVCAR-4 ovarian 108% | SK-OV-3 ovarian 116% | IGROV1 ovarian 137% | OVCAR-3 ovarian 112% | NCI/ADR-RES ovarian 91.7% | T-47D breast 95.7% | BT-549 breast 111% | MDA-MB-435 melanoma 113% | MCF7 breast 103% | HCT-116 colon 96.4% | KM12 colon 107%

CCN(CCCCCCN1CC(=O)N(CCCCCCN(CC)Cc2ccccc2OC)CC1=O)Cc1ccccc1OC
inactive: RPMI-8226 leukemia 30.3% | OVCAR-8 ovarian 86.7% | OVCAR-5 ovarian 68.9% | OVCAR-4 ovarian 77.1% | SK-OV-3 ovarian 102% | IGROV1 ovarian 61.1% | OVCAR-3 ovarian 59.5% | NCI/ADR-RES ovarian 70.9% | T-47D breast 90.8% | BT-549 breast 87.8% | MDA-MB-435 melanoma 85.9% | MCF7 breast 83.6% | HCT-116 colon 37.6% | KM12 colon 65.5%

O=C(CC(C(=O)c1ccccc1)N1CCOCC1)c1ccccc1 (configuration not stated)
inactive: RPMI-8226 leukemia 40.5% | OVCAR-8 ovarian 97.3% | OVCAR-5 ovarian 95.5% | OVCAR-4 ovarian 106% | SK-OV-3 ovarian 98.3% | IGROV1 ovarian 106% | HS 578T breast 99% | NCI/ADR-RES ovarian 98% | T-47D breast 72.1% | BT-549 breast 99.6% | MDA-MB-435 melanoma 107% | SW-620 colon 60.8% | MCF7 breast 43.4% | HCT-116 colon 77.3% | HCC-2998 colon 104%

O=C(Cc1csc2nc(-c3ccc(Cl)cc3)cn12)N/N=C/c1ccccc1O
inactive: RPMI-8226 leukemia 23.6% | OVCAR-8 ovarian 41.6% | OVCAR-5 ovarian 58.2% | OVCAR-4 ovarian 43.2% | SK-OV-3 ovarian 52.7% | IGROV1 ovarian 11.7% | OVCAR-3 ovarian 13.9% | NCI/ADR-RES ovarian 41.3% | T-47D breast 57.7% | BT-549 breast 62.6% | MDA-MB-435 melanoma 67.4% | MCF7 breast 42.5% | HCT-116 colon 36.6% | KM12 colon 36.5%

CC1CC(=O)OC(C)C1 (configuration not stated)
inactive: RPMI-8226 leukemia 104% | OVCAR-8 ovarian 104% | OVCAR-5 ovarian 105% | OVCAR-4 ovarian 97.6% | SK-OV-3 ovarian 101% | OVCAR-3 ovarian 116% | HS 578T breast 112% | NCI/ADR-RES ovarian 112% | T-47D breast 107% | BT-549 breast 114% | MDA-MB-435 melanoma 96.7% | SW-620 colon 107% | MCF7 breast 91.1% | HCT-116 colon 104% | HCC-2998 colon 92.5% | KM12 colon 110%

O=C(CC(c1ccccc1)N1CCOCC1)c1ccccc1 (configuration not stated)
active: RPMI-8226 leukemia 5.15%
inactive: OVCAR-8 ovarian 96.6% | OVCAR-5 ovarian 79.3% | OVCAR-4 ovarian 98.3% | SK-OV-3 ovarian 104% | IGROV1 ovarian 97.4% | OVCAR-3 ovarian 94.7% | T-47D breast 72% | BT-549 breast 89.8% | MDA-MB-435 melanoma 89.7% | MCF7 breast 32.2% | HCT-116 colon 34.5% | KM12 colon 23%

O=C(NN1C(=O)CSC1c1ccc(Cl)cc1)c1cccnc1 (configuration not stated)
inactive: RPMI-8226 leukemia 74.8% | OVCAR-8 ovarian 99.7% | OVCAR-5 ovarian 86.7% | OVCAR-4 ovarian 118% | SK-OV-3 ovarian 106% | IGROV1 ovarian 112% | OVCAR-3 ovarian 121% | NCI/ADR-RES ovarian 91.4% | T-47D breast 102% | BT-549 breast 102% | MDA-MB-435 melanoma 87.3% | MCF7 breast 111% | HCT-116 colon 86.9% | KM12 colon 94.2%

CN(C)c1ccc(Cc2ccc(N(C)C)cc2Cl)c(Cl)c1
inactive: RPMI-8226 leukemia 81.1% | OVCAR-8 ovarian 101% | OVCAR-5 ovarian 99.6% | OVCAR-4 ovarian 78.6% | SK-OV-3 ovarian 103% | IGROV1 ovarian 90.7% | OVCAR-3 ovarian 94.9% | NCI/ADR-RES ovarian 101% | T-47D breast 87.1% | BT-549 breast 136% | MDA-MB-435 melanoma 109% | SW-620 colon 91.2% | MCF7 breast 111% | HCT-116 colon 95.4% | HCC-2998 colon 96.8% | KM12 colon 90.4%

CCC1(C(C)C)NC(=O)NC1=O (configuration not stated)
inactive: RPMI-8226 leukemia 91.8% | OVCAR-8 ovarian 104% | OVCAR-5 ovarian 89.3% | OVCAR-4 ovarian 103% | SK-OV-3 ovarian 107% | IGROV1 ovarian 112% | OVCAR-3 ovarian 115% | NCI/ADR-RES ovarian 99.5% | T-47D breast 97% | BT-549 breast 104% | MDA-MB-435 melanoma 106% | MCF7 breast 103% | HCT-116 colon 101%

O=C(CSSCC(=O)c1ccc(Cl)cc1)c1ccc(Cl)cc1
inactive: RPMI-8226 leukemia 24.9% | OVCAR-8 ovarian 47.8% | OVCAR-5 ovarian 60.1% | OVCAR-4 ovarian 85.8% | SK-OV-3 ovarian 60% | IGROV1 ovarian 78.9% | OVCAR-3 ovarian 78.4% | T-47D breast 74.8% | BT-549 breast 84.9% | MDA-MB-435 melanoma 47.9% | SW-620 colon 51.1% | MCF7 breast 86.7% | HCT-116 colon 35.4% | HCC-2998 colon 63.1% | KM12 colon 44.8%
active: NCI/ADR-RES ovarian -13%

COc1ccc2nc3ccccc3c(NCCNCC(C)O)c2c1 (configuration not stated)
active: RPMI-8226 leukemia -1.19% | OVCAR-8 ovarian -2.99% | OVCAR-5 ovarian 1.61% | SK-OV-3 ovarian -3.44% | IGROV1 ovarian 4.2% | T-47D breast -3.73% | MDA-MB-435 melanoma 1.44% | SW-620 colon 0.102% | MCF7 breast 4.08% | HCT-116 colon 0.194% | HCC-2998 colon -11.8% | KM12 colon 9.48%
inactive: OVCAR-4 ovarian 11.8% | HS 578T breast 28.4% | NCI/ADR-RES ovarian 73.6% | BT-549 breast 30.9%

CC/C(=N\N=C(/CC)c1ccc(Br)cc1)c1ccc(Br)cc1
inactive: RPMI-8226 leukemia 93.9% | OVCAR-8 ovarian 116% | OVCAR-5 ovarian 92.4% | OVCAR-4 ovarian 93.7% | SK-OV-3 ovarian 100% | IGROV1 ovarian 79.5% | HS 578T breast 110% | T-47D breast 83% | BT-549 breast 91.1% | MDA-MB-435 melanoma 106% | SW-620 colon 102% | MCF7 breast 90.9% | HCT-116 colon 78.1% | HCC-2998 colon 99.4% | KM12 colon 99.5%
